Test results taken from PubChem BioAssay (NCI).
Several values for one entry are separate records, joined by “and”; a condition that tells them apart may be missing. Identical values can stand only once. Compounds without any hit were thinned out: in the full panel of roughly 83,000, 20% have a hit.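 Plates (96-well) were seeded with cells, treated with compound at one concentration, and incubated for 48 hours before percent growth was determined.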 Activity calls are given as the source filed them.

tested on: OVCAR-5 ovarian; test: NCI-60 one-dose screen, 48 h (100 = growth as untreated, 0 = no growth, -100 = all killed); details: 0.005 µM
Method: Growth inhibition of the OVCAR-5 human tumor cell line is measured as a screen for anti-cancer activity. Cells are grown in 96 well plates and exposed to the test compound for 48 hours. Compounds are tested at a single concentration, which is 10^-5 M for most compounds. The reported endpoint is percent growth (GI% or GIPRCNT), where numbers from 0 - 100% represent growth inhibition, and numbers from -100% - 0 represent cell death. For example, a value of 40 represents 60% growth inhibition. A value of 0 means no net growth occurred over the course of the experiment. A value of -40 indicates 40% of cells at the beginning of the experiment died by the end of the experiment. A value of -100 means all cells are dead at the end of the experiment.
NCI-60 Human Tumor Cell Lines Screen was performed using the standard one-dose NCI protocol, which is described in more detail at https://dtp.cancer.gov/discovery_development/nci-60/default.htm.
Compounds with GIPRCNT values below 10 were considered active. Activity score was based on GIPRCNT using the following formula: […]
Score is 0 for GIPRCNT values of 100 or above, 50 for GIPRCNT values of 0, and 100 for GIPRCNT values of -100.

| SMILES | growth |
| --- | --- |
| CN(C)CCNc1ncc(F)c(-c2cnc3cc(-c4cnn(C)c4)ccn23)n1 | 99.7% (inactive) |

same assay, conditions: 10 µM unless noted

| SMILES | growth |
| --- | --- |
| CCOc1ccc(N2C(N)=NC(N)=NC2(C)C)cc1 | 55.6% (inactive) and 100% (inactive) |
| CCOC(=O)c1cc2c(n1Cc1cc(OC)cc(OC)c1Br)-c1nc(NC(C)=O)sc1CCC2 | 115% (inactive) |
| O=C1CCc2c(sc3[nH]c(=S)n(Cc4ccc(Cl)cc4)c(=O)c23)C1 | 11.7% (inactive) |
| N=C(N)SCc1c2ccccc2c(CSC(=N)N)c2ccccc12 | 102% (inactive) |
| Cc1ccc2nc3ccccc3c(NCc3ccc(Cl)cc3)c2c1 | 50.7% (inactive) |
| CC(C)=CCc1cc(O)c(O)c2oc3cc(O)cc(O)c3c(=O)c12 | 75% (inactive) |
| CCOC(=O)C1=C(C)NC(=O)NC1c1c(Cl)n(-c2ccccc2)c2ccccc12 (stereo not given) | 84.7% (inactive) |
| O=C1/C(=C/c2ccccc2[N+](=O)[O-])Cc2ccccc21 | -1.63% (active) and 12.7% (inactive) |
| C/C=C(/C)C(=O)O[C@@H]1CC(C)(C)CC2C34OC(=O)[C@@]21CC[C@@]3(C)[C@]1(C)CCC2C(C)(C)C(=O)CC[C@]2(C)C1C[C@@H]4Cl (stereo not given in full) | 95.9% (inactive) |
| Nc1ncnc2c1C(c1ccc([N+](=O)[O-])cc1)c1sc3c(F)cccc3c1O2 (stereo not given) | 85.9% (inactive) |
| CCNC(=O)Oc1ccc(/C(=C(/C)Cc2ccc(OC)cc2)c2ccc(OCCN(CC)CC)cc2)cc1 | 89.9% (inactive) |
| COc1cc(NC2CCCCC2O)c2nc(-c3ccc(Cl)cc3)ccc2c1 (stereo not given) | 107% (inactive) and 94.6% (inactive) |
| CN1CCN(c2ccc(/C=C/C(=O)c3ccc(O)cc3)cc2)CC1 | 98.1% (inactive) |
| O=C(Nc1ccccc1C(=O)N/N=C(\c1ccccc1)c1ccccn1)c1ccccc1 | 31.9% (inactive) |
| COc1cc(-c2[nH]ncc2Nc2ccc(Cl)cc2)cc(OC)c1OC | 75.7% (inactive) |
| COC(=O)c1nc(-c2ccccc2)oc1S(=O)(=O)N(C)CCO | 82.5% (inactive) |
| CN1C(=O)/C(=C/c2ccc(C(=O)Nc3ncc(Cc4ccccc4Cl)s3)cc2)SC1=S | 70.5% (inactive) |
| O=C(N/N=C/c1ccc(O)cc1O)c1cccc(Nc2ccnc(C(F)(F)F)c2)c1 | 47.8% (inactive) |
| O=Nc1c(O)ccc2ccccc12 | 70.1% (inactive) and 112% (inactive) |

| SMILES | growth |
| --- | --- |
| O=C(c1ccc(Nc2nccc(NCCCNc3ccnc4cc(Cl)ccc34)n2)cc1)N1CCCCC1 | 71.2% (inactive) |
| C[C@@H]1CC[C@@H]2[C@@H]1[C@H](OC(=O)/C=C/c1ccccc1)[C@]1(c3ccccc3)C[C@@H](NC(=O)CO)[C@@]2(C)O1 | 98.5% (inactive) |
| CCOC(=O)C(=CCC(C)C)C(=O)OCC | 95.8% (inactive) |
| Cn1cc(C2=C(c3cccc4ccccc34)C(=O)NC2=O)c2cc(Br)ccc21 | 126% (inactive) |
| O=C1C(N2CCOCC2)=C(I)C(=O)c2ncccc21 | 97.8% (inactive) |
| CN(C)CCCn1c2nc(=O)[nH]c(=O)c-2nc2cc(Cl)c(Cl)cc21 | 125% (inactive) |
| O=C1/C(=C/c2cn(-c3ccccc3)nc2-c2ccccc2)SC(=S)N1c1ccc(Cl)cc1 | 93.4% (inactive) |
| O=C(CCN1CCOCC1)Nc1cccc(-n2cc(-c3ccncc3)c(-c3ccc(Cl)c(O)c3)n2)c1 | 62.2% (inactive) |
| COc1ccc2c(c1)c(-c1nc(-c3c[nH]c4c(Cl)nccc34)cs1)cn2C | 57.4% (inactive) |
| C#Cc1cc(C(=O)Nc2ccc(CN3CCN(C)CC3)c(C(F)(F)F)c2)ccc1C | 74.6% (inactive) |
| O=Nc1ccc(NO)c2ccccc12 | 109% (inactive) and 116% (inactive) |
| CCCCCCCCCCCCCCCC[N+](C)(C)CCN(Cc1ccc(OC)cc1)c1ncccn1 | -37% (active) and 67.2% (inactive) |
| CCOc1nc(-c2ccccc2)cc2c(O)c(C(=O)N/N=C/c3ccc(N(C)C)cc3)[nH]c(=O)c12 | 115% (inactive) |
| CCN1C(=O)/C(=c2\sc3n(c2=O)C2C(NN=3)N(CC)C(=O)N2CC)c2ccccc21 (stereo not given) | 54.2% (inactive) |
| COc1cc(Nc2nc3ccccc3cc2C(=O)Nc2ccc(F)c(F)c2)cc(OC)c1OC | 63.9% (inactive) |
| COc1ccc(/C=C/C(=O)c2cc3c(N)c(C(=O)Nc4ccccc4)sc3nc2C)cc1 | 39.3% (inactive) |
| COc1ccc(-c2ccc(-c3ccc(C(=N)N)cn3)s2)cc1Cl | -95.5% (active) |
| COc1cc(-c2nc(SCCC(C)C)nc(Nc3ccc(F)cc3)c2C#N)cc(OC)c1OC | 95% (inactive) |
| C=C1CC[C@@H]2[C@](C)(COC(C)=O)[C@H](OC(C)=O)CC[C@@]2(C)[C@@H]1CC(Nc1ccc(S(=O)(=O)Nc2nccs2)cc1)C1=CCOC1=O (stereo not given in full) | 7.82% (active) |

same assay, conditions: 30 µM

| SMILES | growth |
| --- | --- |
| CN(C)CCNc1ncc(F)c(-c2cnc3cc(-c4cnn(C)c4)ccn23)n1 | 64.5% (inactive) |
